Experimental data published in PubChem BioAssay AID2018 (Sanford-Burnham Center for Chemical Genomics, 2009).
Hit rate of the full screen: of about 1,200 compounds, about 600 (50%) were called active. Rule as the data show it: active = inhibition above about 42%; inactive = the rest. So high a share suggests a set chosen from earlier hits. This is one part of the list. Entries with a potency or affinity are not part of this list.

Biological target: SUMO-conjugating enzyme UBC9 (Homo sapiens) (UniProt P63279)
Assay: SUMOylation inhibitor hit validation, confirmation, SUMOylation inhibitor project, biochemical, AlphaScreen (AID 2018)
Conditions: AlphaScreen in vitro SUMOylation assay; at 35 µM; stronger effect = higher value

Sequence of SUMO-conjugating enzyme UBC9 (Homo sapiens) (P63279 whole entry, looked up): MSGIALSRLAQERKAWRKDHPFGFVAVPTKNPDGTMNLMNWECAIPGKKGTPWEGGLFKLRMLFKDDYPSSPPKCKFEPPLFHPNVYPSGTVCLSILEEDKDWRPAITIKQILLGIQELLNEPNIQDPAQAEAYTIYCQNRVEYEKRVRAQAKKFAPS

| SMILES | inhibition |
| --- | --- |
| O=c1c(-c2ccccc2)coc2c(CN3CCCC3)c(O)ccc12 | -8% (inactive) |
| CCOC(=O)c1c(NC(=O)c2ccco2)n(C2CCCCC2)c2nc3ccccc3nc12 | 63.5% (active) |
| COc1cccc(C(c2c(C)[nH]n(-c3ccccc3)c2=O)c2c(C)[nH]n(-c3ccccc3)c2=O)c1OC | 89.3% (active) |
| N#Cc1c(-c2ccco2)cc(-c2cccnc2)nc1N | 26.7% (inactive) |
| COCCn1c(N)c(C(=O)NCc2cccs2)c2nc3ccccc3nc21 | -23.2% (inactive) |
| Cc1c2c(=O)n(-c3nc4ccccc4s3)nc-2cc(O)n1Cc1ccccc1 | 20.5% (inactive) |
| CCOc1cc2c(C#N)c(N3CCOCC3)nc(N)c2c(N)n1 | 44.2% (active) |
| Cc1cc(Br)ccc1-n1[nH]c(C)c(C=Nc2cccc3nsnc23)c1=O | 39.7% (inactive) |
| COc1ccc(C2C3=C(CCCC3=O)Nc3c(-c4ccccc4)c(C)nn32)cc1 (stereo not given) | 4.2% (inactive) |
| O=C(Cc1cc(=O)oc2cc(O)ccc12)NCC1CCC(C(=O)O)CC1 (stereo not given) | 6% (inactive) |
| CCC(=O)OCCNc1cc(Sc2nccn2C)c2nonc2c1[N+](=O)[O-] | 24.5% (inactive) |
| Cc1ccc(NC(=S)Nc2cccc3cnccc23)cc1C | 31.1% (inactive) |
| O=C1CC(c2ccco2)CC(O)=C1C=Nc1cc(Cl)ccc1Cl (stereo not given) | 17.2% (inactive) |
| CCOc1ccc(C=Nc2cccc3ncccc23)cc1 | 23.5% (inactive) |
| CN(CCC#N)C(=O)COC(=O)c1c2c(nc3ccccc13)/C(=C/c1ccco1)CC2 | 43.2% (active) |
| Cc1cc(=O)[nH]c(SCC(=O)c2ccc(O)c(O)c2)n1 | 55.2% (active) |
| N#Cc1c(N(CCO)CCO)nc(N)c2c(N)nc3c(c12)CC(=O)N3CC1CCCO1 (stereo not given) | 26% (inactive) |
| N#Cc1ccc(-c2csc(NC(=O)/C=C/c3cccs3)n2)cc1 | 3.9% (inactive) |
| Cc1ccc(NC2=CC(=O)CC(c3ccco3)C2)c(N)c1 (stereo not given) | 20.2% (inactive) |
| O=c1[nH]nc(CNc2ccc(O)cc2)c2ccccc12 | 9.6% (inactive) |

| SMILES | inhibition |
| --- | --- |
| Nc1c(N2CCOCC2)cc(Cl)c2nonc12 | -2.8% (inactive) |
| NC(N)=N/N=C/c1cc([N+](=O)[O-])ccc1O | -9.1% (inactive) |
| COc1cc(/C=C2\C(=O)N(CCC#N)N=C2C)c(Br)cc1OC(C)C | -16.2% (inactive) |
| Nc1ccc2oc(-c3cccs3)nc2c1 | -13.9% (inactive) |
| CSc1nnc(SCc2nc3sc(C(=O)O)c(C)c3c(=O)[nH]2)s1 | 89.8% (active) |
| COc1ccc2ccc3c(c2c1)N=C[C@]1(O3)N(C)c2ccccc2C1(C)C | 27.7% (inactive) |
| Cc1c(C(=O)c2ccc(Cl)cc2[N+](=O)[O-])c2ccccn2c1CCC#N | 17.8% (inactive) |
| NC(=O)c1sc2nc(-c3ccco3)ccc2c1N | 20% (inactive) |
| Oc1ccc(C2Nc3cccc4cccc(c34)N2)c(O)c1 | 86.1% (active) |
| COc1cccc(-c2[nH]nc3c2C(c2ccsc2)C(C#N)=C(N)O3)c1 (stereo not given) | 24.1% (inactive) |
| O=C1C2C3C=CC(C4CC34)C2C(=O)N1CCc1ccccc1 (stereo not given) | -31.9% (inactive) |
| O=C1NC(=O)c2cc(NC(=O)C3CCCCC3)ccc21 | 8.7% (inactive) |
| O=[N+]([O-])c1ccc(-c2ccc(C=Nc3cccc4ccccc34)o2)cc1 | 58.3% (active) |
| COc1ccc2c(c1)CC/C(=C\C=C\c1ccccc1)C2=O | 31.7% (inactive) |
| O=C(NCc1ccccc1)Nc1cccn(Cc2ccc(Cl)cc2)c1=O | -10.4% (inactive) |
| COc1ccc(OC)c(-n2c(-c3cc(-c4ccco4)[nH]n3)n[nH]c2=S)c1 | 48.4% (active) |
| O=c1[nH]c(N2CCN(c3ccccc3)CC2)nc2c1CCC2 | 8.8% (inactive) |
| O=[N+]([O-])c1ccc(C=Nc2cccc3ccccc23)s1 | 82.6% (active) |
| COc1ccc(C(N)c2nccc3cc(OC)c(OC)cc23)cc1OC (stereo not given) | 22.1% (inactive) |
| O=C(NCCc1ccccc1)c1ccc2nc(-c3ccco3)c(-c3ccco3)nc2c1 | 70.9% (active) |

| SMILES | inhibition |
| --- | --- |
| Cc1nn(CC(=O)Nc2ccc(C(=O)N(C)C)cc2)c(=O)c2ccccc12 | -3.7% (inactive) |
| COCCN(CCOC)S(=O)(=O)c1ccc(C(=O)Nc2nc3c(s2)CCc2ccccc2-3)cc1 | 30.1% (inactive) |
| CCn1c2ccccc2c2c3ncc4cccn4c3ccc21 | -74.8% (inactive) |
| Cc1cccc(S(=O)(=O)C(C#N)c2nc3ccccc3nc2N2CC(C)OC(C)C2)c1 (stereo not given) | 3.9% (inactive) |
| Oc1ccc(Br)cc1CNc1cccc2cccnc12 | 61.8% (active) |
| COc1ccc(NC(=S)Nc2ccc3nccnc3c2)cc1 | 8.4% (inactive) |
| O=C(O)c1cc2cccc(S(=O)(=O)N3CCOCC3)c2cc1O | -21.6% (inactive) |
| CCOC(=O)c1c(C)oc2c1c(C=NCCO)c(O)c1ccccc12 | 99.7% (active) |
| O=[N+]([O-])c1ccc(N2CCN(CCO)CC2)c2ncccc12 | -17.2% (inactive) |
| Cc1c(C(=O)O)c(C(=O)O)nc2ccc(N3CCOCC3)cc12 | -17.6% (inactive) |
| CC(C)c1ccc(S(=O)(=O)/N=C2/C=CC(=O)c3ccccc32)cc1 | 102% (active) |
| CC1=NN(c2ccccc2)C(=O)C1 | 53.2% (active) |
| N#Cc1c(N)n(-c2cccc(C(=O)O)c2)c2nc3ccccc3nc12 | 43% (active) |
| Cc1ccc(N2CSC3=C(C#N)C(c4cccs4)CC(=O)N3C2)cc1 (stereo not given) | 38.3% (inactive) |
| CCOc1cc2c(C#N)c(N3CCCCC3)nc(N)c2c(N)n1 | 101% (active) |
| COc1ccccc1NC(=O)Nc1ccnn1Cc1cccs1 | 16.5% (inactive) |
| CCCCCCCC1(C)NC(=O)N(CC(=O)Nc2cc(C)on2)C1=O (stereo not given) | 2.5% (inactive) |
| CCOc1cc(/C=C2\C(=O)N(c3ccc(C(N)=O)cc3)N=C2C)ccc1OC(=O)c1cccs1 | 81.1% (active) |
| COc1ccc(CC2=C(O)c3ccccc3C(=O)C2=O)cc1 | 19.6% (inactive) |
| CC(=O)c1ccc(N2CCN(C(=O)c3cccs3)C(C)C2)c(F)c1 (stereo not given) | 14.2% (inactive) |
